The values below come from PubChem BioAssay.

Calls of active or inactive are those of the source.

Assay [1] has as its system PRMT1 (protein arginine N-methyltransferase 1). As to the kind of experiment: small molecules binding arginine methyltransferase PRMT1 – biochemical, small-molecule microarray, 635 nm fluorescence, primary screen (AID 1088).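 Also: binding of Prmt1 protein to compounds spotted on small-molecule microarray slides.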 Particulars: higher = more signal.
A short description of assay [2]: growth effects on S. cerevisiae YJM789 – YJM789 clinical isolate, OD600, 24 h, basal, primary screen (AID 1089).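 Also: growth of clinical yeast isolate S. cerevisiae YJM 789 seeded 1000 cells per well; test concentration not given here.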 Particulars: higher = more signal, called active from +8 up or from −8 down.
Assay [3] in a line: S. pombe growth modifiers, basal conditions – strain 972, OD600, 24 h, no modulator, primary screen (AID 1090).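 Also: basal condition with compound alone and no growth modifier present; test concentration not given here.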 The settings on record: S. pombe 972 growth, higher = more signal, called active from +8 up or from −8 down.
The nature of assay [4]: budding yeast growth modifiers under rapamycin – strain BY4716, OD600, 96 h, primary screen (AID 1091). Also: test concentration not given here. The settings on record: S. cerevisiae BY4716 + rapamycin, higher = more signal, called active from +8 up or from −8 down.
In assay [5] the target is Torsin-1A-interacting protein 2 (Homo sapiens) (UniProt Q8NFQ8). As to the kind of experiment: small molecules binding lysate-expressed LULL1 – cell lysate, human LULL1 lysate, 635/667 nm fluorescence, primary screen (AID 1092).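 Also: probe is lysate of COS7 cells overexpressing human LULL1; score merges per-feature 667 nm fluorescence with signal-to-noise.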 The settings on record: small-molecule microarray, hLULL1 lysate binding, 635 nm fluorescence; higher = more signal.
Torsin-1A-interacting protein 2 (Homo sapiens), sequence (Q8NFQ8 whole entry, looked up): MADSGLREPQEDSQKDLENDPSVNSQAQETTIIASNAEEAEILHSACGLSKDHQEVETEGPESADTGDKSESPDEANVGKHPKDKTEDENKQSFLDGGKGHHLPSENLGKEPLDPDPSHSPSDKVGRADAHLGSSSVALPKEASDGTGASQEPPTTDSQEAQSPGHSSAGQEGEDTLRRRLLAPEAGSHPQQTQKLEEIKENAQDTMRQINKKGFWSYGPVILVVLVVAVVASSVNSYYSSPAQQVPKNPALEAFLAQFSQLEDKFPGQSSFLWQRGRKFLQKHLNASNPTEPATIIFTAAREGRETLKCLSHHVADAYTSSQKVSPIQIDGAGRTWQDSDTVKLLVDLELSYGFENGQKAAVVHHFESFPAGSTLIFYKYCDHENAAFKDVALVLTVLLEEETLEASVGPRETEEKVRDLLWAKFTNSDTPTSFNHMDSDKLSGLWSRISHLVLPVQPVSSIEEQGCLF
Assay [6] can be described thus: optical density change of DRC41 E. coli – strain DRC41, OD650, 24 h, E. coli filamentation project, primary screen (AID 1093).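 Also: MC1000 strain lacking acrAB efflux and sulA so SOS filamentation is blocked; test concentration not given here.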 Particulars: E. coli DRC41 growth, higher = more signal, called active from +8 up or from −8 down.
Assay [7] in a line: probe aLefty2 binding to arrayed compounds – biochemical, biotinylated probe, 635/667 nm fluorescence, primary screen (AID 1094).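 Also: score merges spot fluorescence near 667 nm with spot signal-to-noise ratio.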 The settings on record: small-molecule microarray, higher = more signal.
Assay [8] relates to Noggin (protein binding on small-molecule microarray). As to the kind of experiment: small molecules binding Noggin protein – biochemical, 635/667 nm fluorescence, primary screen (AID 1095).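 Also: score merges 667 nm feature fluorescence with signal to noise over triplicate slides.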 The settings on record: 635 nm fluorescence, higher = more signal.
The target of assay [9] is Neurogenic locus notch homolog protein 3 (Homo sapiens) (UniProt Q9UM47). Description: small molecules binding NOTCH3 protein – biochemical, 635/667 nm fluorescence, primary screen (AID 1096). Particulars: small-molecule microarray, 635 nm fluorescence, higher = more signal.
Neurogenic locus notch homolog protein 3 (Homo sapiens), sequence (Q9UM47 whole entry, looked up): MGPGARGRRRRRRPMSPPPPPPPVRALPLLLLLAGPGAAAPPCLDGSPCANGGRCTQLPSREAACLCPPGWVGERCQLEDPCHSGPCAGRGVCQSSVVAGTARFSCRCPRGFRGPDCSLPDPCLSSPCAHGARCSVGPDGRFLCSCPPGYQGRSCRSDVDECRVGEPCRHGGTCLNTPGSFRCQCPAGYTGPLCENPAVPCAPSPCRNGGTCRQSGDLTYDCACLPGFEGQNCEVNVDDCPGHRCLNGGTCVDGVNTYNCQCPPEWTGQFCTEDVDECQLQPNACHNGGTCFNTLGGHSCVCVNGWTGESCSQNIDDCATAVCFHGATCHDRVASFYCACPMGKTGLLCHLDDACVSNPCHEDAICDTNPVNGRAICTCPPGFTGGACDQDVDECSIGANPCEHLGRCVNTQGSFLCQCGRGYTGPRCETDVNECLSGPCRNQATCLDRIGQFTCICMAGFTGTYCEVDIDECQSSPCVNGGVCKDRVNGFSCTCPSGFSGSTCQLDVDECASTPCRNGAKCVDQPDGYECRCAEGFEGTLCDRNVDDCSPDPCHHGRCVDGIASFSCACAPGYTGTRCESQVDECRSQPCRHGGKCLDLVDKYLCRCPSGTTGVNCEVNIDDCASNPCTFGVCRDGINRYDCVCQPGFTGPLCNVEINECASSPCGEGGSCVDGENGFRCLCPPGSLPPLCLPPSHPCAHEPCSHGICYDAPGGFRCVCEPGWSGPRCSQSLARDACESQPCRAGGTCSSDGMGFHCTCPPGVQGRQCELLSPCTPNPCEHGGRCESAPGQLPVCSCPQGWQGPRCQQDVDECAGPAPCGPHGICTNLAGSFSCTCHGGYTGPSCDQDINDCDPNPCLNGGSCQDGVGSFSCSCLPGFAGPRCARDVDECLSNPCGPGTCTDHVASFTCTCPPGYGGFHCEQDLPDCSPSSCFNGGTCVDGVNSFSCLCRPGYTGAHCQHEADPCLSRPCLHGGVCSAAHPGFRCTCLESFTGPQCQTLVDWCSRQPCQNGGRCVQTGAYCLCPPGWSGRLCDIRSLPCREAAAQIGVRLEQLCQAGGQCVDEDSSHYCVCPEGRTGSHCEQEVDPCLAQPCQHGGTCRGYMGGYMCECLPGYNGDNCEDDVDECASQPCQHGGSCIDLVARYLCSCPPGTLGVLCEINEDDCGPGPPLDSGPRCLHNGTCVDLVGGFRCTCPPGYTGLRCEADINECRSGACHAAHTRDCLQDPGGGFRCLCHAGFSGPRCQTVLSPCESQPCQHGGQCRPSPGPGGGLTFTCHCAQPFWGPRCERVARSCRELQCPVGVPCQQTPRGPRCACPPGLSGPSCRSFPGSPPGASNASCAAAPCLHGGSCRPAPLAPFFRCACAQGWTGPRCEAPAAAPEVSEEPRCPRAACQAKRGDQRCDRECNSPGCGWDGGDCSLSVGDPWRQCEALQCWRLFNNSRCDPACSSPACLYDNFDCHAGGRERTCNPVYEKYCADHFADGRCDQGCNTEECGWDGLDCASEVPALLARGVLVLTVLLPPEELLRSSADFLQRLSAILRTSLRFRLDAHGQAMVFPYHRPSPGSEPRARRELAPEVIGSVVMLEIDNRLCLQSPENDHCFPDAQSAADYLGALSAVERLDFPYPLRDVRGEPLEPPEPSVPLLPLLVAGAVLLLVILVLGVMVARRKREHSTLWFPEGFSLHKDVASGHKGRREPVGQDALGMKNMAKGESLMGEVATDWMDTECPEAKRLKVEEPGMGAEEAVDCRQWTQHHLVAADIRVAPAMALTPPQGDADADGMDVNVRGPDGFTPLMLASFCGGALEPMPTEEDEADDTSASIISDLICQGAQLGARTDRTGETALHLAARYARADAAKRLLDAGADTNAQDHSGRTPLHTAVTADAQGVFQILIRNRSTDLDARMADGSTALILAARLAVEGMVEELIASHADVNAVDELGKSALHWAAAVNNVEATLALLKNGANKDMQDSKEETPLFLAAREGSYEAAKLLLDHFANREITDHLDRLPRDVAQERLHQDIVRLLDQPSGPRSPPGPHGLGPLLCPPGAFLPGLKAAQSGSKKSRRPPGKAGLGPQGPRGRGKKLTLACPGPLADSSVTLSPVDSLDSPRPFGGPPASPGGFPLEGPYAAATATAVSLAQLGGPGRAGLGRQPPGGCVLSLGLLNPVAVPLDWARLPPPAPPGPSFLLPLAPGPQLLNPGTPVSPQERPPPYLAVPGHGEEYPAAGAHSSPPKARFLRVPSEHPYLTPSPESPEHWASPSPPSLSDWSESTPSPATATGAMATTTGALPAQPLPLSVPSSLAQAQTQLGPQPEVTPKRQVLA
A short description of assay [10]: probe aEGFR binding to arrayed compounds – biochemical, biotinylated probe, 635/667 nm fluorescence, primary screen (AID 1097).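 Also: probe is a biotinylated anti-EGFR antibody binding compounds printed on slides; score combines fluorescence near 667 nm and signal to noise of each spot.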 Particulars: small-molecule microarray, higher = more signal.
Assay [11] relates to Plasmodium falciparum Sir2 (PF13_0152, Sir2A). Description: Plasmodium falciparum Sir2A binding compounds – biochemical, small-molecule microarray, 635 nm fluorescence, primary screen (AID 1098).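 Also: score merges spot fluorescence intensity with its signal-to-noise ratio.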 The settings on record: fluorescence 635 nm, higher = more signal.
Assay [12] is described as follows: probe aDKK1 binding to arrayed compounds – biochemical, biotinylated probe, 635/667 nm fluorescence, primary screen (AID 1099).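 Also: score merges 667nm spot fluorescence with signal to noise across triplicate slides; reference of the scale not given here.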 Particulars: small-molecule microarray, higher = more signal.
A short description of assay [13]: probe aCHRDL2 binding to arrayed compounds – biochemical, biotinylated probe, 635/667 nm fluorescence, primary screen (AID 1100). Particulars: small-molecule microarray, higher = more signal.
Assay [14] is described as follows: change in splice reporter luminescence, either direction, cell-based, HEK293, spliceosome inhibition project, primary screen (AID 1101).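 Also: HEK293 cells carrying a splicing-competent luciferase reporter gene; test concentration not given here.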 The settings on record: HEK293 splicing luciferase reporter, 24 h, higher = more signal, called active from +8 up or from −8 down.
Assay [15] has as its target Fibroblast growth factor 10 (Homo sapiens) (UniProt O15520). Description: compounds binding fibroblast growth factor 10 – biochemical, small-molecule microarray, 635 nm fluorescence, primary screen (AID 1102). The settings on record: FGF10 binding, fluorescence 635 nm, higher = more signal.
Assay [16] relates to glycogen synthase kinase-3 (GSK3A per assay name; protocol says GSK3B). Description: compounds binding glycogen synthase kinase-3 – biochemical, small-molecule microarray, 635 nm fluorescence, GSK3A, primary screen (AID 1103). Also: the record names both GSK3A and GSK3B. The settings on record: fluorescence 635 nm, higher = more signal.
For assay [17], the target named is Epidermal growth factor receptor (Homo sapiens) (UniProt P00533). As to the kind of experiment: compounds binding epidermal growth factor receptor – biochemical, small-molecule microarray, 635 nm fluorescence, primary screen (AID 1104).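 Also: score merges 667 nm emission intensity with spot signal to noise over triplicate slides.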 The settings on record: EGFR binding, higher = more signal.
Epidermal growth factor receptor (Homo sapiens), sequence (P00533 whole entry, looked up): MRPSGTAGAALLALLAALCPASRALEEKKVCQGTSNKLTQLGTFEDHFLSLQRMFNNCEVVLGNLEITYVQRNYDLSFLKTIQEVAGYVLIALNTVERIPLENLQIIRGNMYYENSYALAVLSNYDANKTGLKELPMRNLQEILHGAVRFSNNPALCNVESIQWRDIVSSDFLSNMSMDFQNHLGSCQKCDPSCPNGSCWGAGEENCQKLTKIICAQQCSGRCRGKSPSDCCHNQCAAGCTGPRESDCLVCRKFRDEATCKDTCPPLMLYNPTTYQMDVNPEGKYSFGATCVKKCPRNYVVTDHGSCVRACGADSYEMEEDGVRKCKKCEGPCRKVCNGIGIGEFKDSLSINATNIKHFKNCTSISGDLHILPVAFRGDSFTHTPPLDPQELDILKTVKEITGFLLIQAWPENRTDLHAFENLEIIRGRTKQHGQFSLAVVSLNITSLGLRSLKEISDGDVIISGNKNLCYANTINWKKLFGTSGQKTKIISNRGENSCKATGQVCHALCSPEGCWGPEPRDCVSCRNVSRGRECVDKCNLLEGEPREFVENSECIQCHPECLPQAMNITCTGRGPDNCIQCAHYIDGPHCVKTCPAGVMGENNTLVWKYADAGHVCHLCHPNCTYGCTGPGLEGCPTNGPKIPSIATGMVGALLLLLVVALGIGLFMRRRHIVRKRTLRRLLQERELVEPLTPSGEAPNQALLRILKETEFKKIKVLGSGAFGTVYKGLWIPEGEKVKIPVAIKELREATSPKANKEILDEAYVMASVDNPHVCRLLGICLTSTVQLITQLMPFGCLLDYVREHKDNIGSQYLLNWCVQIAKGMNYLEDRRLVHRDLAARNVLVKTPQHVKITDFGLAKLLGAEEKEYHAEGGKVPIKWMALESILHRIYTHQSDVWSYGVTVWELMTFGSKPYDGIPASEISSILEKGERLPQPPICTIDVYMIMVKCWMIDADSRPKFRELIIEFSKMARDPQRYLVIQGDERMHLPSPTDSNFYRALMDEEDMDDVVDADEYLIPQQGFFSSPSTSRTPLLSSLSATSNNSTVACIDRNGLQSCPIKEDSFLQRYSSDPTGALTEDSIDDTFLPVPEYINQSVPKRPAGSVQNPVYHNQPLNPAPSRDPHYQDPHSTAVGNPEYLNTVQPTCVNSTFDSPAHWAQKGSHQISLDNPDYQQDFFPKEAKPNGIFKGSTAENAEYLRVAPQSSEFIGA
The target of assay [18] is Follistatin-related protein 3 (Homo sapiens) (UniProt O95633). Description: compounds binding follistatin-related protein 3 – biochemical, small-molecule microarray, 635 nm fluorescence, primary screen (AID 1105).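 Also: score merges emission near 667 nm and signal to noise per printed spot across three slides.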 Particulars: FSTL3 binding, higher = more signal.
Follistatin-related protein 3 (Homo sapiens), sequence (O95633 whole entry, looked up): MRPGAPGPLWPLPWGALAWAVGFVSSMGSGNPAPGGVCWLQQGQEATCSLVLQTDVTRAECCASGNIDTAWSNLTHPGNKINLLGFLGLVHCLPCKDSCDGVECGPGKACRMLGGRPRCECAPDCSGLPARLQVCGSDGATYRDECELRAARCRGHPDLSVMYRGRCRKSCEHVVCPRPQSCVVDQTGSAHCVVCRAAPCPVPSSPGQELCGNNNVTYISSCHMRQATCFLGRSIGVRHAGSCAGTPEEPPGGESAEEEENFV
Assay [19] addresses Dickkopf-related protein 1 (Homo sapiens) (UniProt O94907). As to the kind of experiment: small molecules binding DKK1 protein – biochemical, small-molecule microarray, 635 nm fluorescence scan, primary screen (AID 1106).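 Also: score merges emission near 667 nm with signal to noise over three replicate slides.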 The settings on record: higher = more signal.
For assay [20], the system named is Inhibin beta A chain (activin A). As to the kind of experiment: small molecules binding activin A – biochemical, small-molecule microarray, 635 nm fluorescence scan, primary screen (AID 1107).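 Also: mouse activin A protein probed at 4.33 µg/mL on printed slides; score merges bound-protein fluorescence near 667 nm with spot signal-to-noise.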 Particulars: INHBA, higher = more signal.

Fibroblast growth factor 10 (Homo sapiens), sequence (O15520 whole entry, looked up): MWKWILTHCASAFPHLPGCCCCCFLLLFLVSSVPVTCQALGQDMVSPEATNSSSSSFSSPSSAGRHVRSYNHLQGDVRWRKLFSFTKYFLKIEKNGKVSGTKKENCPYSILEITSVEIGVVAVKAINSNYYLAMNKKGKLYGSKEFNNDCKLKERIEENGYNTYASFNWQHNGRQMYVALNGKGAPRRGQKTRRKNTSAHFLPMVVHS
Dickkopf-related protein 1 (Homo sapiens), sequence (O94907 whole entry, looked up): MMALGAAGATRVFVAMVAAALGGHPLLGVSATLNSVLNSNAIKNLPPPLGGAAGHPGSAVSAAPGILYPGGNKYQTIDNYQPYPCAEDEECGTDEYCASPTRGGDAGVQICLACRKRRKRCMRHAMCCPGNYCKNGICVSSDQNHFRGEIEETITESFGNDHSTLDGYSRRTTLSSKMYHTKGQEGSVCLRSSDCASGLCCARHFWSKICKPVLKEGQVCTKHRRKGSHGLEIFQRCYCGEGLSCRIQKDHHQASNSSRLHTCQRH

For `CCN1C(=O)[C@H]2[C@H]3[C@H](O)[C@H](O)CC(=NOCC=C(C)CCC=C(C)C)[C@@H]3CC[C@H]2C1=O`, the composite z-score in [1] is 1.4; in assay [5] it was 0.915; in [7], -0.0973; in assay [8], 0.962; in [9], 1.08; in assay [10], 0.095. In addition, the composite z-score in [11] is 0.882; in [12], -0.214; in [13], -0.717; in [15], 1.21; in assay [16] it was 0.938; in assay [17], 1.53. For the same compound, the composite z-score in [18] worked out at 0.972; in assay [19], 1.16; in assay [20] it was 1.18. Moreover, the z-score in assay [2] is -0.56 (inactive); in [3] it was -1.86 (inactive); in assay [4] it was -1.3 (inactive); in assay [6], 0.756 (inactive); in assay [14] it was 0.486 (inactive).
With `COC(=O)CC=C[C@@H](C)[C@@H](C=NOC[C@@H](O)[C@H]1O[C@@H]2OC(C)(C)O[C@@H]2[C@H]1O)OC`, the composite z-score in [1] is 0.297; in assay [5], 0.31; in assay [7] it was -0.183; in assay [8], 0.505; in [9], 0.845; in assay [10], 0.0536. Besides, the composite z-score in assay [11] is 0.42; in assay [12] it was -0.0276; in assay [13], -0.673; in assay [15] it was 0.247; in assay [16], 0.589; in assay [17] it was 0.496. Further, the composite z-score in assay [18] was 0.115; in [19], 0.56; in assay [20], -0.16. Also, the z-score was 0.439 (inactive) in assay [2]; 0.429 (inactive) in assay [3]; 0.303 (inactive) in [4]; -0.125 (inactive) in [6]; -0.123 (inactive) in [14].
As to `CC(C)CON=C1C[C@@H](O)[C@@H](O)[C@@H]2[C@@H]3C(=O)N(Cc4ccc5c(c4)OCO5)C(=O)[C@@H]3CC[C@@H]12`, the composite z-score is 0.731 in assay [1]; 1.69 in assay [5]; -0.195 in [7]; 0.697 in assay [8]; -0.173 in [9]; -0.192 in assay [10]. Also, the composite z-score in assay [11] was 0.409; in [12], -0.218; in assay [13], -0.208; in assay [15], 0.0677; in [16], -0.315; in assay [17], -0.203. The composite z-score in assay [18] is -0.0661; in [19], -0.337; in assay [20], -0.0043. The z-score in assay [2] was -0.12 (inactive); in assay [3] it was 0.54 (inactive); in assay [4], -0.409 (inactive); in assay [6] it was -0.38 (inactive); in assay [14], 0.0483 (inactive).
As to `CCOC(=O)[C@H](CC(C)C)NC(=O)CCC1CC(OC(=O)NCc2ccc3c(c2)OCO3)CC2(CCCC(COC(=O)NCCC(C)C)O2)O1` (stereo not given in full), the composite z-score in assay [1] was 0.145; in assay [5] it was -0.222; in assay [7], -0.193; in [8], 0.482; in assay [9], 0.24; in [10], -0.0828. For the same compound, the composite z-score was 0.0402 in assay [11]; -0.494 in assay [12]; -0.36 in [13]; 0.136 in [15]; -0.322 in assay [16]; 0.0946 in assay [17]. In addition, the composite z-score was determined as 0.115 in [18], 0.0586 in assay [19] and 0.16 in [20]. The z-score is 0.138 (inactive) in assay [2]; 0.991 (inactive) in assay [3]; -0.511 (inactive) in assay [4]; 0.796 (inactive) in [6]; -0.748 (inactive) in [14].
For the compound `CC(CCN1CCCCc2nc(C)c(C)cc21)=NOC[C@@H](O)[C@H]1O[C@@H]2OC(C)(C)O[C@@H]2[C@H]1O`, the composite z-score in assay [1] was 0.908; in [5] it was -0.428; in assay [7], -0.225; in assay [8], 1.07; in [9] it was 0.218; in assay [10] it was -0.0179. Besides, the composite z-score in assay [11] is 0.577; in assay [12] it was -0.32; in assay [13], -1.02; in assay [15] it was 0.313; in [16], 0.397; in assay [17], 0.774. For the same compound, the composite z-score in assay [18] was 0.718; in assay [19] it was 0.874; in [20], -0.0196. The z-score in assay [2] was -1.58 (inactive); in assay [3] it was 0.186 (inactive); in assay [4], -0.164 (inactive); in assay [6], 0.579 (inactive); in assay [14], 0.595 (inactive).
